From PubChem BioAssay (NCATS)
Records with an inconclusive call do not appear. A call without a number means that no potency is given here. The source made the active and inactive calls. Calls follow the shape of the dose curve; as a rule, active = well fitted cell-killing curve with a large enough effect; inconclusive = small, poorly fitted or top-dose-only effect; inactive = no such curve, though single readings can be large or run the other way.

Assay: qHTS of pediatric cancer cell lines to identify multiple opportunities for drug repurposing: Primary screen for NB-EBc1 cells (AID 1347095)
Conditions: NB-EBc1 neuroblastoma viability, CellTiter-Glo luminescence, 48 h; series mostly up to 46 µM
Text: Drug repurposing or repositioning has been offered as a strategy for drug development in oncology programs. This approach has special potential for childhood cancers and other rare or orphan diseases, where the expected return on new drug development has been a disincentive to pharmaceuticals. […] In this project we exploit the poly-pharmacology of drugs to discover new indications via phenotypic screening of a panel of 19 well-characterized cell lines derived from solid tumors seen in children and adolescents. The goal is to identify approved drugs with previously unrecognized anticancer properties that has the potential to reveal new mechanisms and biological processes involved in carcinogenesis or drug resistance. We employed a titration-based paradigm (quantitative high-throughput screening or qHTS), where all compounds were tested at multiple concentrations for their effect on cell viability. Concentration-response curves (CRCs) were derived directly from the primary screen, and both potency and efficacy values were used to identify compounds with robust bioactivity profiles. We screened the NIH Chemical Genomics Center (NCGC) Pharmaceutical Collection (NPC) and Mechanism Interrogation Plate (MIPE) small molecule collections of approved and investigational compounds against these cell lines; and measured metabolically active cells after 48 hours of compound treatment as a proxy for cell viability. […] Assay Submitter: Nathalia J. Martinez, National Center for Advancing Translational Sciences, National Institutes of Health, Rockville, MD, USA; email: natalia.martinez@nih.gov Shen, M et al. Quantitative high-throughput phenotypic screening of pediatric cancer cell lines identifies multiple opportunities for drug repurposing. Oncotarget 2017 Dec 19;9(4):4758-4772. PMID 29435139.
The cells were obtained from University of North Carolina (UNC), Pediatric Preclinical Testing Program (PPT), and Coriell Institute (CI). qHTS cell viability assay: Cells were assayed in growth media at a density of 500-1,000 cells/well. Five microliters of cells were dispensed into 1,536-well, white, solid-bottom, TC-treated plates (Greiner Bio One) using a multidrop dispenser and incubated at 37 degrees C, 5% CO2, under a humidified atmosphere for 5 hours. Twenty-three nanoliters of compounds and controls (neutral control DMSO or positive control bortezomib at final concentration of 2.3 µM) were subsequently transferred by Kalypsys pintool. For primary screens, the MIPE collection was tested at 11-point dilutions (final concentrations range from 0.78 nM to 46 µM) and the NPC collection at 8-point dilutions (final concentrations range from 0.59 nM to 46 µM). Compounds tested in follow-up screens were assayed at 11-point dilutions. Cells were incubated for 48 hours, followed by addition of 3 µL of CellTiter-Glo (Promega). After a 15 min incubation at room temperature, samples were analyzed for luminescence intensity using a ViewLux High-throughput CCD imager equipped with clear filters.
Potency is read from the fitted curve at half-maximal effect.

SMILES | Potency | activity change, negative = cytotoxic
CC(=O)c1ccc(OCC(=O)N2CCCCC2)cc1 | inactive | 
CCCCCCCCCCCC(=O)[O][Sn]([CH2]CCC)([CH2]CCC)[O]C(=O)CCCCCCCCCCC | inactive | 
CCCOC(=O)c1ccc(O)cc1 | inactive | 
Cc1ccc(O)c(-n2nc3ccccc3n2)c1 | inactive | 
O=c1cc(-c2ccccc2)oc2ccccc12 | inactive | 
O=c1[nH]c2ccccc2n1CCCN1CCN(C(c2ccccc2)c2ccccc2)CC1 | inactive | 
C=CCCCCCCCCC(=O)O | inactive | 
Nc1nc2ccc([N+](=O)[O-])cc2s1 | inactive | 
O=C(O)Cc1ccc(-c2ccccc2)cc1 | inactive | 
c1ccc2sc(SSc3nc4ccccc4s3)nc2c1 | inactive | 
CN(C)c1ccc(N=NS(=O)(=O)O)cc1 | inactive | 
Nc1ccc(C(=O)O)c(O)c1 | inactive | 
Cc1ccc(C(=O)c2ccc(CC(=O)O)n2C)cc1 | inactive | 
CC(C(=O)O)c1ccc(C(=O)c2cccs2)cc1 (stereo not given) | inactive | 
O=C(O)c1ccccc1Nc1cccc(C(F)(F)F)c1 | inactive | 
CCCCCCCCCCCCCCCC(=O)OC(C)C | inactive | 
S=c1[nH]c2ccccc2s1 | inactive | 
O=C(O)Cc1ccc2c(c1)C(=O)c1ccccc1CO2 | inactive | 
CC1(C)S[C@@H]2[C@H](NC(=O)[C@H](N)c3ccccc3)C(=O)N2[C@H]1C(=O)O | inactive | 
Cc1[nH]cnc1CN1CCc2c(c3ccccc3n2C)C1=O | inactive | 

SMILES | Potency | activity change, negative = cytotoxic
CCOc1ccc2nc(S(N)(=O)=O)sc2c1 | inactive | 
CN1CCN(c2cc3c(nn2)Oc2ccccc2N3C)CC1 | inactive | 
CCC1C(=O)OCC1Cc1cncn1C (stereo not given) | inactive | 
COC(=O)Nc1nc2ccc(C(=O)C3CC3)cc2[nH]1 | 596 nM (active) | 
CC(C(=O)O)c1ccc2c(c1)[nH]c1ccc(Cl)cc12 (stereo not given) | inactive | 
O=C(OCc1ccccc1)c1ccccc1 | inactive | 
C/C(=N\O)c1ccc(OCC(=O)N2CCCCC2)cc1 | inactive | 
CC(=O)SCC(CC(=O)c1ccc(C)cc1)C(=O)O (stereo not given) | inactive | 
CCCSc1ccc2nc(NC(=O)OC)[nH]c2c1 | 266 nM (active) | 
CC(C)OC(=O)c1cc(C(=O)OC(C)C)cc([N+](=O)[O-])c1 | inactive | 
Clc1ccccc1-c1nc(-c2ccncc2)no1 | inactive | 
Cc1ccc2c(n1)Oc1ccc(C(C)C(=O)OCC(=O)N(C)C)cc1C2 (stereo not given) | inactive | 
C[N+]1(C)[C@@H]2CC(OC(=O)[C@H](CO)c3ccccc3)C[C@H]1[C@@H]1O[C@@H]12 (stereo not given in full) | inactive | 
Nc1ccc(O)c(C(=O)O)c1 | inactive | 
O=C(O)c1cc(O)c(O)c(O)c1 | inactive | 
C#CC1(O)CC[C@H]2[C@@H]3CCC4=CCCC[C@@H]4[C@H]3CC[C@@]21C (stereo not given in full) | inactive | 
CCOC(=O)c1ccccc1O | inactive | 
O=C(O)Cc1cccc(-c2cc(CCCCCCc3ccc(O[C@H]4O[C@H](CO)[C@@H](O)[C@H](O)[C@@H]4O)c(-c4cccc(CC(=O)O)c4)c3)ccc2O[C@H]2O[C@H](CO)[C@@H](O)[C@H](O)[C@@H]2O)c1 |  | 9.49% [at 0.597 µM] (inactive)
CNC(=O)c1c(I)c(NC(=O)CCCCC(=O)Nc2c(I)c(C(=O)O)c(I)c(C(=O)NC)c2I)c(I)c(C(=O)O)c1I | inactive | 
COc1cccc2c1C(=O)c1c(O)c3c(c(O)c1C2=O)C[C@@](O)(C(=O)CO)C[C@@H]3O[C@H]1C[C@H](N)[C@H](O[C@@H]2CCCCO2)[C@H](C)O1 | 75 nM (active) | 
